Among the data in PubChem BioAssay (EPA / NIEHS) are outcome and AC50 values, retold here.

Activity calls are given as the source filed them. The calls were made as follows: active = hit-call score of the fitted dose curve at least 0.9, where 1 is the maximum; inactive = score below 0.9.

What all share (conditions): mRNA level, 48 h; actives raise or lower the signal
Read-out in assay [1]: Bcl-2 (BAD) gene, BAD (gene 572)
As to the kind of experiment: LTEA_HepaRG_BAD: Life Technologies and Expression Analysis (LTEA) Assay for Bcl-2 (BAD) gene using HepaRG (AID 2283469). The method, boiled down: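 Activity values reflect up- or down-regulation of BAD mRNA in human HepaRG hepatic cells treated 48 h in serum-free medium, with eight-point half-log dosing capped at 100 uM and 0.5% DMSO vehicle.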

Read-out in assay [2]: Bcl-2 (BAX) gene, BAX (gene 581)
The assay is described as follows: LTEA_HepaRG_BAX: Life Technologies and Expression Analysis (LTEA) Assay for Bcl-2 (BAX) gene using HepaRG (AID 2283470). The method, boiled down:
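Cells were thawed, plated for 48 h, moved to serum-free induction medium and dosed for 48 h (highest concentration 100 uM, half-log steps, 0.5% DMSO). Total RNA was then analysed for BAX expression by qRT-PCR.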

Read-out in assay [3]: adenosine kinase (ADK) gene, ADK (gene 132)
The assay is described as follows: LTEA_HepaRG_ADK: Life Technologies and Expression Analysis (LTEA) Assay for adenosine kinase (ADK) gene using HepaRG (AID 2283471). Put shortly: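 ADK expression quantified by qRT-PCR, normalised to three housekeeping genes, after 48 h exposure of HepaRG cells to eight concentrations (top 100 uM, half-log steps, duplicate, 0.5% DMSO). Up- or down-regulation fitted relative to vehicle.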

Read-out in assay [4]: Alpha-fetoprotein (AFP) gene, AFP (gene 174)
As to the kind of experiment: LTEA_HepaRG_AFP: Life Technologies and Expression Analysis (LTEA) Assay for Alpha-fetoprotein (AFP) gene using HepaRG (AID 2283472). The method, boiled down:
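Chemicals were tested on differentiated HepaRG cells for 48 hours at eight concentrations up to 100 uM, with 0.5% DMSO as vehicle. AFP expression was then quantified by qRT-PCR and analyzed for gain or loss relative to DMSO.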

Read-out in assay [5]: Apolipoprotein A-V (APOA5) gene, APOA5 (gene 116519)
The assay is described as follows: LTEA_HepaRG_APOA5: Life Technologies and Expression Analysis (LTEA) Assay for Apolipoprotein A-V (APOA5) gene using HepaRG (AID 2283474). The method, boiled down:
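HepaRG, 48 h chemical exposure in serum-free induction medium, 8-pt half-log series (top 100 uM), 0.5% DMSO vehicle, duplicates. Readout: APOA5 mRNA by qRT-PCR, housekeeping-normalized; bidirectional fit vs DMSO baseline.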

Read-out in assay [6]: Apoptosis regulator Bcl-2 (Homo sapiens) (UniProt P10415)
As to the kind of experiment: LTEA_HepaRG_BCL2: Life Technologies and Expression Analysis (LTEA) Assay for Bcl-2 gene using HepaRG (AID 2283475). Put shortly: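 Plated human HepaRG cells are exposed to test chemicals for 48 h across eight concentrations from 100 uM downward in half-log steps (0.5% DMSO). BCL2 expression is then measured by qRT-PCR with housekeeping normalisation and fitted bidirectionally against vehicle.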

Read-out in assay [7]: Bcl-2 (BID) gene, BID (gene 637)
As to the kind of experiment: LTEA_HepaRG_BID: Life Technologies and Expression Analysis (LTEA) Assay for Bcl-2 (BID) gene using HepaRG (AID 2283476). Put shortly:
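Cells are plated, cultured 48 h, switched to serum-free induction medium, then dosed 48 h (100 uM top, half-log steps, 0.5% DMSO). RNA is isolated and BID expression read by qRT-PCR.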

Read-out in assay [8]: Caspase-3 (Homo sapiens) (UniProt P42574)
The assay is described as follows: LTEA_HepaRG_CASP3: Life Technologies and Expression Analysis (LTEA) Assay for cysteine-aspartic acid protease (CASP3) using HepaRG (AID 2283477). The method, boiled down:
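HepaRG, 48 h exposure, 8 conc. (top 100 uM, half-log steps, duplicate), 0.5% DMSO vehicle; qRT-PCR of CASP3 transcript, housekeeping-normalised (ACTB/GAPDH/POLR2A); bidirectional curve fit vs DMSO baseline.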

Read-out in assay [9]: Cytochrome P450 (CYP24A1), CYP24A1 (gene 1591)
The assay is described as follows: LTEA_HepaRG_CYP24A1: Life Technologies and Expression Analysis (LTEA) Assay for Cytochrome P450 (CYP24A1) using HepaRG (AID 2283478). Put shortly: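 qRT-PCR read-out: CYP24A1 transcript levels normalized to three housekeeping genes, bidirectional curve fits against 0.5% DMSO baseline. Human HepaRG cells treated 48 h with chemicals at eight concentrations from 100 uM in half-log steps.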

Read-out in assay [10]: Cytochrome P450 (CYP1A2), CYP1A2 (gene 1544)
As to the kind of experiment: LTEA_HepaRG_CYP1A2: Life Technologies and Expression Analysis (LTEA) Assay for Cytochrome P450 (CYP1A2) using HepaRG (AID 2283479). Put shortly: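 HepaRG, 48 h exposure, top 100 uM, half-log 8-pt, 0.5% DMSO vehicle, duplicates. Readout: TaqMan qRT-PCR of CYP1A2 mRNA, housekeeping-normalized (ACTB/GAPDH/POLR2A). Gain/loss fit relative to DMSO baseline.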

Read-out in assay [11]: cysteine-aspartic acid protease (CASP8), CASP8 (gene 841)
As to the kind of experiment: LTEA_HepaRG_CASP8: Life Technologies and Expression Analysis (LTEA) Assay for cysteine-aspartic acid protease (CASP8) using HepaRG (AID 2283480). Put shortly:
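Concentration-response in duplicate up to 100 uM (half-log steps, 0.5% DMSO) on differentiated HepaRG cultures for 48 h. Expression change of CASP8 mRNA is determined by TaqMan qRT-PCR with housekeeping-gene normalization.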

Read-out in assay [12]: Cytochrome P450 2C19 (Homo sapiens) (UniProt P33261)
The assay is described as follows: LTEA_HepaRG_CYP2C19: Life Technologies and Expression Analysis (LTEA) Assay for CYP2C19 using HepaRG (AID 2283482). Put shortly:
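HepaRG, 48 h chemical exposure, 8-pt half-log series from 100 uM in 0.5% DMSO, duplicates. Readout: CYP2C19 mRNA by TaqMan qRT-PCR, housekeeping-normalized. Bidirectional fit vs DMSO baseline; phenobarbital 1mM as induction control.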

Read-out in assay [13]: CYP2C8 (gene 1558)
As to the kind of experiment: LTEA_HepaRG_CYP2C8: Life Technologies and Expression Analysis (LTEA) Assay for CYP2C8 using HepaRG (AID 2283483). The method, boiled down:
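This is a transcriptional endpoint in HepaRG cultures: 48 h exposure, highest concentration 100 uM. CYP2C8 mRNA is quantified by TaqMan qRT-PCR.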

Read-out in assay [14]: CYP2E1 (gene 1571)
The assay is described as follows: LTEA_HepaRG_CYP2E1: Life Technologies and Expression Analysis (LTEA) Assay for CYP2E1 using HepaRG (AID 2283485). Put shortly: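 Readout is qRT-PCR of CYP2E1 mRNA, normalized to three housekeeping genes and fitted bidirectionally against 0.5% DMSO. HepaRG cells were dosed 48 h at eight concentrations, highest 100 uM with half-log dilutions.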

Read-out in assay [15]: CYP4A11 (gene 1579)
The assay is described as follows: LTEA_HepaRG_CYP4A11: Life Technologies and Expression Analysis (LTEA) Assay for CYP4A11 using HepaRG (AID 2283486). Put shortly:
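CYP4A11 transcript levels were quantified by TaqMan qRT-PCR after HepaRG human liver cells were treated for 48 hours with test chemicals (top 100 uM, half-log dilutions, 0.5% DMSO). Gain or loss of signal was fitted relative to DMSO.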

Read-out in assay [16]: Cytochrome P450 3A4 (Homo sapiens) (UniProt P08684)
As to the kind of experiment: LTEA_HepaRG_CYP3A4: Life Technologies and Expression Analysis (LTEA) Assay for CYP3A4 using HepaRG (AID 2283487). The method, boiled down: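 Differentiated HepaRG cells, plated 48 h, then dosed 48 h in serum-free induction medium with 0.5% DMSO, 8 half-log concentrations up to 100 uM, duplicate. CYP3A4 mRNA by qRT-PCR, normalized to ACTB/GAPDH/POLR2A; bidirectional fit versus DMSO.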

Read-out in assay [17]: DNA damage-inducible transcript 3 (DDIT3), DDIT3 (gene 1649)
As to the kind of experiment: LTEA_HepaRG_DDIT3: Life Technologies and Expression Analysis (LTEA) Assay for DNA damage-inducible transcript 3 (DDIT3) using HepaRG (AID 2283488). The method, boiled down: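 Cells are human HepaRG liver cells treated for 48 h with eight half-log concentrations up to 100 uM in 0.5% DMSO. Transcript levels come from qRT-PCR normalized to three housekeeping genes, with activity fitted in both directions relative to vehicle.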

Cytochrome P450 2C19 (Homo sapiens), sequence (P33261 whole entry, looked up): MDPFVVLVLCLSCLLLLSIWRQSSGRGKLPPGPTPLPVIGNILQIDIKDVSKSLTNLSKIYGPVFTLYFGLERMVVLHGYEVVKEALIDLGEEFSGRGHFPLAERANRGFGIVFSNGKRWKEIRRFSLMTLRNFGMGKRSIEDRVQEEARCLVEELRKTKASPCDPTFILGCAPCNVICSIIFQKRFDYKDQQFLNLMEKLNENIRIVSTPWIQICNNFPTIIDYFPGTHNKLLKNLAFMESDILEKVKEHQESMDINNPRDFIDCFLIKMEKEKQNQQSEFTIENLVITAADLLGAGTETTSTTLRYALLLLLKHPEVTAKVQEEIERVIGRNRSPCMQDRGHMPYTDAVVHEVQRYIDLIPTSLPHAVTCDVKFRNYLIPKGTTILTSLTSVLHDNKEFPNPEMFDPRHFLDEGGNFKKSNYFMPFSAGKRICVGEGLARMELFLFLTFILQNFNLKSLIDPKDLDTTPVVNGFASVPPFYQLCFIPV
Apoptosis regulator Bcl-2 (Homo sapiens), sequence (P10415 whole entry, looked up): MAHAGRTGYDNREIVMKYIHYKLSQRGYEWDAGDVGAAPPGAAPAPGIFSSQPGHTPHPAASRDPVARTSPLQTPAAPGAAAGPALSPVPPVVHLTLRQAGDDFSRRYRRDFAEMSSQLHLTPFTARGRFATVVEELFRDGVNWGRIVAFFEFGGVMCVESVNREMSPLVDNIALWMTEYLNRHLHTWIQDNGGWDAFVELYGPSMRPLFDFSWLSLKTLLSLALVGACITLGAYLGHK
Cytochrome P450 3A4 (Homo sapiens), sequence (P08684 whole entry, looked up): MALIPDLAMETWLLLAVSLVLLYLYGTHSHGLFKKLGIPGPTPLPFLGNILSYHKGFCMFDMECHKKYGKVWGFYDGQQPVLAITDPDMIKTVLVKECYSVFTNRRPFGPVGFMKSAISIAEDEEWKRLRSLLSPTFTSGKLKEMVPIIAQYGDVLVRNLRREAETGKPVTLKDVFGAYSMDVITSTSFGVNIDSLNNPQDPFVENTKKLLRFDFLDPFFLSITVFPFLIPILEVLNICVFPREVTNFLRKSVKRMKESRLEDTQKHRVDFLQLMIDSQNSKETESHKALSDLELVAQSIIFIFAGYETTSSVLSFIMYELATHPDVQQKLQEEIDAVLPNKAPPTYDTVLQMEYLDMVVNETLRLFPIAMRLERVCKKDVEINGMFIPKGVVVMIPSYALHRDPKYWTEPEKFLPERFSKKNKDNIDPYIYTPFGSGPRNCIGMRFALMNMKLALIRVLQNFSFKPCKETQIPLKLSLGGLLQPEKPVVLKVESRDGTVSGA
Caspase-3 (Homo sapiens), sequence (P42574 whole entry, looked up): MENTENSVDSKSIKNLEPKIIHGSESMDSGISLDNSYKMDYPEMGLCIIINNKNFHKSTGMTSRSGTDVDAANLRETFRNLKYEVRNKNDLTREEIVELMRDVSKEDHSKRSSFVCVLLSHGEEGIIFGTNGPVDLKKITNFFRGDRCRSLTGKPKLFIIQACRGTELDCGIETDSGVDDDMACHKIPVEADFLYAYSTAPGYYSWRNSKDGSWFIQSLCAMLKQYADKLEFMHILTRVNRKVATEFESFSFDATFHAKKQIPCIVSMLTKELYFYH

For the compound `CCCCCCCCCCCCCCCCCC(=O)O`, the compound was classed as inactive in [1], in assay [2], in assay [3], in [4], in [5] and in [6]. Also, the compound was called inactive in assay [7], in assay [8], in [9], in assay [10], in [11] and in [12]. In addition, the compound was classed as inactive in assay [13], in assay [14], in assay [15], in [16] and in assay [17].
As for `CCOc1ccc2c(c1)C(C)=CC(C)(C)N2`, the compound was classed as inactive in assay [1], in assay [2], in [3], in [5], in assay [6] and in assay [7]. Further, the result in assay [8], in [9], in [13], in assay [15] and in [17] was inactive. The AC50 in assay [4] is 50 µM (active); in assay [10], 13 µM (active); in assay [14], 30 µM (active); in assay [16] it was 1.73 µM (active).
With `CC(=O)Oc1ccccc1C(=O)O`, the outcome in assay [1], in [2], in assay [3], in assay [4], in assay [5] and in assay [6] was inactive. Also, the call in [7], in assay [8], in assay [9], in [12], in [13] and in assay [14] was inactive. The outcome in [15], in assay [16] and in assay [17] was inactive. In addition, in assay [10], the AC50 was 50 µM (active).
On to `C[C@]12C=CC(=O)C=C1CC[C@@H]1[C@@H]2C(=O)C[C@@]2(C)[C@H]1CC[C@]2(O)C(=O)CO`, for which the call in [1], in assay [2], in assay [3], in assay [4], in assay [5] and in [6] was inactive. Further, the compound was called inactive in [7], in assay [8] and in assay [17].
For `Oc1ccc2ccccc2c1N=Nc1ccccc1`, the outcome in assay [1], in assay [2], in [3], in [5], in [7] and in assay [8] was inactive. Further, the compound was classed as inactive in assay [9] and in assay [17]. Also, the concentration at half-maximal activity (AC50) in [4] was 27.9 µM (active); in [6] it was 31.5 µM (active); in assay [10], 0.232 µM (active); in [12], 9.92 µM (active); in assay [13] it was 9.55 µM (active); in [14], 21.5 µM (active). Also, the AC50 was 27.1 µM (active) in [15] and 1.81 µM (active) in assay [16].

In general, AC50 refers to the concentration at which the activity in the assay is half-maximal.
